Laboratory results: PubChem BioAssay (NCI)
Compounds without any hit were thinned out: in the full panel of roughly 83,000, 20% have a hit.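 How to read the values: 0–100, growth inhibition (40 = 60% inhibited); 0, no net growth; -100 to 0, cell death (-40 = 40% of starting cells died; -100 = all dead).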 Unmarked numbers belong to inactive results. Calls of active or inactive are those of the source. How the source made its calls: active means growth percent below 10; inactive means the rest.

Key:
Test in all cases: NCI-60 one-dose screen, 48 h (100 = growth as untreated, 0 = no growth, -100 = all killed)
Conditions in all cases: 10 µM unless noted
NCI-H23 lung = test system: NCI-H23 lung
NCI-H226 lung = test system: NCI-H226 lung
NCI-H322M lung = test system: NCI-H322M lung
NCI-H460 lung = test system: NCI-H460 lung
HOP-92 NSCLC = test system: HOP-92 NSCLC
NCI-H522 lung = test system: NCI-H522 lung
A549/ATCC NSCLC = test system: A549/ATCC NSCLC
786-0 renal = test system: 786-0 renal
COLO 205 colon = test system: COLO 205 colon
HOP-62 NSCLC = test system: HOP-62 NSCLC

SMILES	growth (NCI-H23 lung)	growth (NCI-H226 lung)	growth (NCI-H322M lung)	growth (NCI-H460 lung)	growth (HOP-92 NSCLC)	growth (NCI-H522 lung)	growth (A549/ATCC NSCLC)	growth (786-0 renal)	growth (COLO 205 colon)	growth (HOP-62 NSCLC)
COc1ccc(/C(=N\N=C(N)N)c2ccc(Cl)cc2)cc1OC	87.2%	88.6%	79.6%	78%	-0.241% (active)	74.3%	76.1%	59.2%	80%	
N#Cc1nc(-c2ccccc2)oc1N1CCC(C2(C(F)(F)F)N=N2)CC1	91.6%	97%	107%	102%	90.1%	96.8%	99.8%	101%	103%	
COc1ccc(/C=N/NC(=O)CSc2nc(-c3cnccn3)cc(-c3cccs3)c2C#N)cc1	72.8%	75.1%	84.4%	37.4%	63.1%	81.1%	50.5%	22.6%	68.1%	
CC1(C)C=Cc2cc(/C(N)=N/C(N)=N/c3nc4ccccc4s3)ccc2O1	58.3%	5.64% (active)	93.8%	52.3%	94.2%	91.2%	67%	113%	102%	
CNc1sc(S(=O)(=O)NC)nc1S(=O)(=O)c1ccc(C)cc1	102%	92.5%	96.4%	109%	84.9%		98.8%	99.4%	112%	99.4%
CS(=O)(=O)c1nccc(-c2c(-c3cccc(OCc4ccc(Cl)c(C(F)(F)F)c4)c3)nc3sccn23)n1	39.4%	23.6%	86.1%	55.6%	73.9%	80.1%	106%	106%	105%	
O=C(CCCCCCNC(=O)C(O)(O)C(F)(F)F)Nc1nc2ccccc2s1	3.62% (active)	25.4%	8.24% (active)	8.87% (active)	-5.22% (active)	-35.8% (active)	4.79% (active)	20.3%	-68.5% (active)	
O=C(CCCCCCN1CC(=O)N2[C@@H](c3ccc(Cl)s3)c3[nH]c4ccccc4c3C[C@H]2C1=O)NO	41.1%	68.6%	46%	39.4%	34.6%	3.19% (active)	73.4%	81.1%	54%	
CCCCCCNC(=O)Oc1ccc(/C(=C(/C)c2ccc(OC)cc2)c2ccc(OCCN3CCCCCC3)cc2)cc1	20.4%	81%	82.1%	-67.9% (active)	63.4%	82.4%	45.7%	24.3%	-60.5% (active)	
Cn1cc(-c2cc3ncnc(Nc4ccc(CC(=O)Nc5nc(C(C)(C)C)cs5)cc4)c3s2)cn1	47.5%	32.9%	43.8%	54.3%	85%		46.4%	34.4%	65.8%	93.1%
Cc1ccc(-c2nc(SCC(=O)c3ccccc3)nc(Nc3ccc(S(N)(=O)=O)cc3)c2C#N)cc1	34.5%	71.4%	99.5%	65.2%	37.6%	87.1%	87.4%	46.3%	101%	
CC(Nc1ncnc2ccc(-c3cnc4cnccn34)cc12)c1ccccc1 (stereo unspecified)	54.8%	46.9%	26.4%	61%	27.1%	27.3%	37.6%	47.9%	81%	
COCCOc1ccc2ncc(C#Cc3cncc(C(=O)Nc4ccc(CN5CCN(C)CC5)c(C(F)(F)F)c4)c3)n2n1	-48.7% (active)	-12.7% (active)	18.7%	0.556% (active)	-44.1% (active)	-56.4% (active)	10.3%	-15.3% (active)	-32.7% (active)	
C[C@]12CC[C@H]3[C@@H](CC=C4C[C@@H](O)CC[C@@]43C)[C@@H]1CC[C@@H]2[C@](C)(O)CCc1cccnc1	52.5%	73.4%	79.5%	63.5%	66.8%	36.6%	70.1%	80.8%	70.8%	
CN1CC[C@@H]2[C@@]3(C)CC[C@H](O)C(C)(C)[C@@H]3CC[C@@]2(C)[C@]2(C)CC[C@@]3(CO)CCC(C)(C)C[C@@H]3C12 (stereo partly specified)	90.7%	94.4%	98.8%	98.3%	66.8%	98%	86%	80.7%	-2.47% (active)	
Cc1cccc(N2CCN(C3=C(Cl)C(=O)c4ncccc4C3=O)CC2)c1	55.3%	90.3%	93.8%	58.4%	144%		93.8%	104%	90.4%	83.3%
CC1(C)CC[C@]23CC[C@]4(C)[C@H](CC[C@@H]5[C@@]6(C)CC[C@H](NCO)C(C)(C)[C@@H]6CC[C@]54C)[C@H]2[C@H]1OC3	55.7%	97.2%	84.2%	-41.1% (active)	40.1%	101%	60.5%	64.3%	-48.5% (active)	
N#CC1=C2NCCCNc3oc(nc3C#N)Cc3ccccc3CC(=N1)O2	90.7%	92.3%	94.5%	96.8%	94.9%	97.1%	98.3%	95%	88.1%	
COc1ccc(-c2c3c(cn2Cc2cccc(OC)c2)-c2oncc2CCC3)cc1	105%	85%	103%	98.9%	74.2%	96.3%	98.9%	103%	95.2%	
NS(=O)(=O)c1ccc(Nc2nc(N/N=C/c3ccc4c(c3)OCO4)nc(Nc3ccccc3)n2)cc1	25.1%	65%	61.3%	2.83% (active)	66%	60.8%	74.7%	61.1%	49.7%	
O=C1[C@H]2Cc3c([nH]c4ccccc34)[C@H](c3ccc(Cl)cc3)N2C(=O)CN1C1CCN(CC2CCCCC2)CC1	75.8%	88.2%	93.6%	35.5%	70.5%		64.4%	75%	51.4%	
Cc1cc(Br)ccc1-n1cc(C#N)c(N)c1C(=O)c1ccc(Br)cc1	92.7%	97.7%	104%	113%	94.2%		105%	93.5%	118%	103%
O=C(CCCCCCN1CC(=O)N2[C@@H](c3ccccc3Br)c3[nH]c4ccccc4c3C[C@H]2C1=O)NO	63.9%	99.7%	66.1%	51.8%	29%		88.4%	87.3%	42.8%	61.5%
O=C(CCl)Nc1ccc(NC(=O)c2cc(Cl)ccc2O)c(Cl)c1	29%	59%	96%	67.1%	127%	-22.6% (active)	88.3%	88%	95.2%	
Clc1ccc2[nH]cc(-c3nn4cc(-c5ccncc5)nc4s3)c2c1	43.1%	22.7%	49.2%	10.1%	33.8%	36.4%	68.6%	69.9%	69.5%	
CN1CCN(c2ccc(Nc3nc(NCCNS(=O)(=O)c4ccc5ccccc5c4)c4sccc4n3)cc2)CC1	84.3%	98.4%	83.7%	74.3%	47.8%		84.3%	56.3%	13.3%	97.5%
CN(C)c1ccc(/C=N/Nc2nc(N/N=C/c3ccc(N(C)C)cc3)nc(N3CCCCC3)n2)cc1	96.7%	102%	100%	70.9%	84%	96.2%	78.5%	88.2%	83.5%	
CN(C)CCCOc1ccc(C(=C(c2ccccc2)C2CCCC2)c2ccc(OCCCN(C)C)cc2)cc1	-78.8% (active)	-67.5% (active)	-97% (active)	-62.6% (active)	-76.3% (active)		-79.2% (active)	-80.4% (active)	-76.2% (active)	-72.6% (active)
